Bioassay records: PubChem, National Center for Advancing Translational Sciences (NCATS)
The list is not random: actives were taken first. Their share in the collection is about 3.3%.
AmpC inh detg = blocks E. coli AmpC beta-lactamase in detergent assay | P00811 | AmpC hydrolysis of nitrocefin, absorbance 480 nm, 0.01% Triton | Potency, µM (top dose mostly 114 µM), without a hit: at the top dose activity change, negative = inhibition, most hits filed as inhibitors | 370,000 compounds, 0.041% hits;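 note: 0% = no-compound wells and -100% = no-enzyme wells; nearly all actives have a fitted effect of over 25% in size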
Target sequence (P00811 whole entry, looked up): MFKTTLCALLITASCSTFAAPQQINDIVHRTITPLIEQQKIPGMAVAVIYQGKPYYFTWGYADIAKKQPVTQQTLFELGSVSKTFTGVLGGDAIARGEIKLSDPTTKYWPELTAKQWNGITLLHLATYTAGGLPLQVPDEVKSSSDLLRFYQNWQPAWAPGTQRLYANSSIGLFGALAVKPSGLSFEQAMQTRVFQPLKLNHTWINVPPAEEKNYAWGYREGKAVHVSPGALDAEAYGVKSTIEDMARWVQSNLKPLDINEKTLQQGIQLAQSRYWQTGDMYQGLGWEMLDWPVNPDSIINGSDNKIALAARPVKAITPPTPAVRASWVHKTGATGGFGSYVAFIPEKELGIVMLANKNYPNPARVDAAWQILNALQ
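AmpC (5.3 nM in the dispensed reagent) in 20 mM phosphate pH 7.0 with 0.01% (detergent screen) or 0.0001% Triton X-100 was preincubated with compounds for 15 min at room temperature. Nitrocefin was then added from an 800 uM solution, and hydrolysis was followed at 480 nm.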
RE007 growth inh = less growth of the S. pombe RE007 Vpr strain; S. pombe RE007 Vpr strain, BacTiter-Glo ATP luminescence, 24 h; Potency, µM (titrated, usually from 92.2 µM), inactives show top-dose activity change, negative = less growth, hits mostly inhibitors; 360,000 compounds, 0.21% hits; active = well fitted falling curve with a large enough effect; inconclusive = small, poorly fitted or top-dose-only effect; inactive = no such curve, though single readings can be large or run the other way; note: % is set by controls: 0 for no effect and ±100 for the full control effect; nearly all actives have a fitted effect of over 50% in size
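Fission yeast strain RE007, carrying one chromosomally integrated HIV-1 vpr copy, was seeded at OD 0.01 in PMG+AL medium with 23 nL pinned compound. After 24 h at 30 °C and 99% humidity, viability was read by BacTiter-Glo luminescence.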
SARS PLP yeast = inhibitors of SARS-CoV papain-like protease in yeast. S. cerevisiae expressing SARS-CoV PLpro, growth rescue. 330,000 compounds, 0.19% hits. Potency, µM (doses to about 32.9 µM), for inactives: at the top dose activity, positive = growth rescue, hits mostly activators; calls by dose curve; note: 0% is about no effect; nearly all actives have a fitted effect of over 55% in size
TbPYK inhibitor = T. brucei pyruvate kinase inhibition | Q57TT1 | TbPYK enzyme, Kinase-Glo Plus ATP luminescence, 45 min | Potency, µM (top dose mostly 76.8 µM), inactives show at the top dose activity, negative = inhibition, usual class: inhibitors | 410,000 compounds, 0.12% hits | AID 624173; note: % is set by controls: 0 for no effect and ±100 for the full control effect; nearly all actives have a fitted effect of over 50% in size
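ADP (130 uM final) triggers the TbPYK reaction after compound addition; incubation is 45 min at room temperature. Kinase-Glo Plus is then added and luminescence imaged. Normalized data are fitted to concentration-effect curves.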
AmpC inh no detg = blocks E. coli AmpC beta-lactamase in detergent-free assay; P00811; AmpC nitrocefin hydrolysis, absorbance 480 nm, 0.0001% Triton; Potency, µM (highest dose often 57.1 µM), inactives show top-dose activity change, negative = inhibition, actives largely listed as inhibitors; 330,000 compounds, 0.52% hits; AID 485341;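 note: plate controls were no compound for no effect and no enzyme for full effect; nearly all actives have a fitted effect of over 20% in size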
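AmpC (5.3 nM in the dispensed reagent) in 20 mM phosphate pH 7.0 with 0.01% (detergent screen) or 0.0001% Triton X-100 was preincubated with compounds for 15 min at room temperature. Nitrocefin was then added from an 800 uM solution, and hydrolysis was followed at 480 nm.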
Sm TGR block = blocks Schistosoma mansoni thioredoxin glutathione reductase; Q962Y6; 360,000 compounds, 3% hits; Potency, µM (highest dose often 114 µM), inactives show top-dose activity change, negative = inhibition, most hits filed as inhibitors; purified TGR, DTNB reduction, TNB absorbance 405 nm; note: % is set by controls: 0 for no effect and ±100 for the full control effect; nearly all actives have a fitted effect of over 60% in size
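TGR 20 nM + NADPH 100 uM (dispensed conc.), cpd preinc 15 min RT; start with NADPH (500 uM addition) then DTNB (15 mM addition). Kinetic TNB absorbance, 405 nm filter. Four-parameter Hill fit across titration.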
The depositor's hits bear a star; [ ] = dose if it differs, or a comment. Unless noted, calls come from the whole dose curve; as a rule, active = well fitted curve in the direction sought with a large enough effect; inconclusive = small, poorly fitted or top-dose-only effect, or another doubt; inactive = no such curve, though single readings can be large; an effect the other way counts as inactive or inconclusive. Potency is the fitted concentration of half-maximal effect.

Screening Cc1ccc(OCC(=O)OC2=C(C(=O)c3ccccc3)N(C)S(=O)(=O)c3ccccc32)cc1 returned AmpC inh detg 31%, TbPYK inhibitor 0% and Sm TGR block 32µM*.
Screening CCc1nnc(NC(=O)CSc2nccn2Cc2ccc(Cl)cc2)s1 returned AmpC inh detg 3%, TbPYK inhibitor -14% and Sm TGR block -16%.
CCc1ccccc1NC(=O)C1(C)Cc2ccccc2C(=O)O1 (stereo not given) was read as AmpC inh detg -7%, TbPYK inhibitor -1% and Sm TGR block -4%.
Screening COc1ccc(S(=O)(=O)N2N=C(c3ccc(NS(C)(=O)=O)cc3)CC2c2ccco2)cc1 (stereo not given) returned AmpC inh detg 1%, RE007 growth inh 3%, SARS PLP yeast 1%, TbPYK inhibitor -10%, AmpC inh no detg -15% and Sm TGR block 14µM*.
CCc1cccc(NC(=O)CSc2nc3ccccc3nc2N2CCCCC2)c1 was read as AmpC inh detg 23%, TbPYK inhibitor 2% and Sm TGR block 1%.
Screening COc1ccc(C2C(C#N)=C(N)N(c3cccnc3)C3=C2C(=O)CC(C)(C)C3)cc1OC (stereo not given) returned AmpC inh detg inconclusive, RE007 growth inh inconclusive, SARS PLP yeast 6%, TbPYK inhibitor -14%, AmpC inh no detg 9% and Sm TGR block 45µM*.
Screening COc1cccc(NC(c2nnc(-c3ccccc3)o2)c2ccc(F)cc2Cl)c1 (stereo not given) returned AmpC inh detg -4%, TbPYK inhibitor -3% and Sm TGR block 2%.
COC(=O)CSc1nnc(-c2ccco2)n1Cc1ccco1 was read as AmpC inh detg -8%, RE007 growth inh -9%, SARS PLP yeast 2%, TbPYK inhibitor -24%, AmpC inh no detg 1% and Sm TGR block 13µM*.
CC(=O)N1CCc2c(sc3c2c(=O)n(-c2ccccc2)c(=O)n3CC(=O)Nc2ccccc2C)C1 was read as AmpC inh detg -3%, TbPYK inhibitor -3% and Sm TGR block -4%.
`Cc1ccc(NC(=O)c2ccc3c(=O)n4nc(Nc5ccccc5C)sc4nc3c2)cc1C` gave AmpC inh detg 23%, TbPYK inhibitor 1% and Sm TGR block 0%.
Screening CN(C)C(=O)N1CCN(S(=O)(=O)c2ccc3ccccc3c2)CC1 returned AmpC inh detg inconclusive, RE007 growth inh 22%, SARS PLP yeast 1%, TbPYK inhibitor 0%, AmpC inh no detg 30% and Sm TGR block 8%.
Screening CCN(C(=O)CCn1cnc2onc(-c3ccc(F)cc3)c2c1=O)c1ccc(OC)cc1 returned AmpC inh detg 17%, TbPYK inhibitor 0% and Sm TGR block 4%.
Screening CCNc1ccc2noc3c2c1C(=O)c1ccccc1-3 returned AmpC inh detg 1%, RE007 growth inh -20%, SARS PLP yeast -66%, TbPYK inhibitor inconclusive, AmpC inh no detg 137% and Sm TGR block 2%.
`Cc1cc2c(C)ccc(C)c2nc1SCC(=O)c1cccs1` gave AmpC inh detg inconclusive, RE007 growth inh 3%[3.69 µM], SARS PLP yeast 2%, AmpC inh no detg 0.18µM* and Sm TGR block 5%.
`S=c1[nH]nc(CCc2ccccc2)n1Cc1ccccc1` gave AmpC inh detg 0%, RE007 growth inh 0%, SARS PLP yeast 6%, TbPYK inhibitor 4µM*, AmpC inh no detg -36% and Sm TGR block -1%.
`O=C(CSc1nnc(Cc2cccs2)n1Cc1ccco1)Nc1ccc(Br)cc1` gave AmpC inh detg -10%, RE007 growth inh 5%, SARS PLP yeast -6%, TbPYK inhibitor -7%, AmpC inh no detg -28% and Sm TGR block 20µM*.
For CCCCn1c(CCC)nc([N+](=O)[O-])c1Sc1ccc(Cl)cn1 the results were AmpC inh detg -6%, RE007 growth inh 2%, SARS PLP yeast 9%, TbPYK inhibitor -6%, AmpC inh no detg 4% and Sm TGR block 22µM*.
For Cc1ccc(C2C(/C=C3/SC(=S)NC3=O)=C(c3cccs3)Oc3ccccc32)cc1 (stereo not given) the results were AmpC inh detg 7%, RE007 growth inh 12%, SARS PLP yeast -9%, TbPYK inhibitor 5%, AmpC inh no detg 6.3µM* and Sm TGR block -21%.
Screening Cc1ccc2oc3c(c(=O)c2c1)C(c1ccc(F)cc1)N(CCCN1CCOCC1)C3=O (stereo not given) returned AmpC inh detg -9%, SARS PLP yeast -6%, AmpC inh no detg 51% and Sm TGR block 32µM*.
`Cc1ccc(-n2c(=O)c3sc4ccccc4c3n(C)c2=O)cc1F` gave AmpC inh detg 0%, TbPYK inhibitor 0% and Sm TGR block 1%.
`OC(C#CCN1CCCC1)(c1ccccc1)c1cccnc1` (stereo not given) gave AmpC inh detg -4%, RE007 growth inh -5%, SARS PLP yeast 2%, TbPYK inhibitor 2%, AmpC inh no detg -27% and Sm TGR block 32µM*.
`O=C(/C=C/c1ccc(O)c(O)c1)O[C@H](Cc1ccc(O)c(O)c1)C(=O)O` gave AmpC inh detg inconclusive, SARS PLP yeast 11%, AmpC inh no detg inconclusive and Sm TGR block 3.2µM*.
Screening COCCNC(=O)c1cccc(S(=O)(=O)N2CC3(C)CC2CC(C)(C)C3)c1 (stereo not given) returned AmpC inh detg -5%, RE007 growth inh -9%, SARS PLP yeast 1%, TbPYK inhibitor -4%, AmpC inh no detg 52% and Sm TGR block 79µM*.
For CC1(N2CCCCC2)CC2(O)C(=[N+]1[O-])CCC/C2=N\O (stereo not given) the results were AmpC inh detg -12%, RE007 growth inh -5%, SARS PLP yeast 2%, TbPYK inhibitor -3%, AmpC inh no detg -21% and Sm TGR block 50µM*.
Screening CCOC(=O)c1ccc(NC(=O)Nc2ncccc2C)cc1 returned AmpC inh detg -1%, RE007 growth inh 6%, SARS PLP yeast -1%, TbPYK inhibitor -1%, AmpC inh no detg -21% and Sm TGR block 12%.
For CN1CCc2nc3sc(C(=O)Nc4ccccc4C(F)(F)F)c(N)c3cc2C1 the results were AmpC inh detg 1%, TbPYK inhibitor -8% and Sm TGR block -8%.
O=C(Cn1ncc2c3ccccc3n(Cc3ccc(F)cc3)c2c1=O)NCc1ccccn1 was read as AmpC inh detg 2%, TbPYK inhibitor 0% and Sm TGR block 0%.
For Cc1cccc(/C=C(\C#N)C(=O)Nc2ccccn2)c1 the results were AmpC inh detg 0%, RE007 growth inh -6%, SARS PLP yeast -1%, TbPYK inhibitor 0%, AmpC inh no detg -15% and Sm TGR block 8%.
For CCc1nn2c(=O)cc(COC(=O)CNC(=O)c3ccccc3)nc2s1 the results were AmpC inh detg -4%, TbPYK inhibitor 0% and Sm TGR block -1%.
